Assay outcomes from PubChem.
uPA generation: cell surface uPA generation inhibition | cell surface uPA generation assay, qHTS | AID 540303 | Potency, µM (series often up to 38.3 µM), for the others: top-dose activity change, negative = inhibition, most hits filed as inhibitors | 330,000 tested, 0.31% active; active = well fitted inhibition curve with a large enough effect; inconclusive = small, poorly fitted or top-dose-only effect; inactive = no such curve, though single readings can be large or run the other way; tested in mouse RAW 264.7 cells; note: potency is the fitted concentration of half-maximal effect; % is set by controls: 0 for no effect and ±100 for the full control effect; nearly all actives have a fitted effect of over 55% in size
RGS4 inh: blocks human RGS4-accelerated GTP hydrolysis | P49798 | Transcreener GDP fluorescence polarization, RGS4-accelerated GTP hydrolysis | Potency, µM (highest dose often 114 µM), for inactives: top-dose activity change, negative = inhibition, hits mostly inhibitors | 390,000 tested, 0.039% active; active = well fitted inhibition curve with a large enough effect; inconclusive = small, poorly fitted or top-dose-only effect; inactive = no such curve, though single readings can be large or run the other way; note: potency is the fitted concentration of half-maximal effect; % is set by controls: 0 for no effect and ±100 for the full control effect; nearly all actives have a fitted effect of over 75% in size
Target sequence (P49798 whole entry, looked up): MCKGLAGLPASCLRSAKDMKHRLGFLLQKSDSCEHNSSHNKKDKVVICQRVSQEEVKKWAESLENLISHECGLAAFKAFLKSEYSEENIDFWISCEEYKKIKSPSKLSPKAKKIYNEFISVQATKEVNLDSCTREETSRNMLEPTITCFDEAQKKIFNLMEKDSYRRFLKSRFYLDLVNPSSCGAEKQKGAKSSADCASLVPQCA
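MLSMR compounds (23 nl, pin-transferred) preincubated 10 min at room temperature with a 500nM (2x) first reagent, then RGS4 at 900nM (2x) plus Transcreener GDP mix added; fluorescence polarization (620/688 nm) read before and after 90 min at 30 °C.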
D3 antag: antagonists of human D3 dopamine receptor. D3R cells, DiscoveRx beta-arrestin luminescence, antagonist mode; stronger effect = lower value. max response, negative = inhibition, %. 360,000 tested, 2.5% active. AID 652054; in the data active = max response below about -50%; inconclusive = no clear call, values can overlap the other calls; note: % is set by controls: 0 for no effect and ±100 for the full control effect
Target sequence (P35462 whole entry, looked up): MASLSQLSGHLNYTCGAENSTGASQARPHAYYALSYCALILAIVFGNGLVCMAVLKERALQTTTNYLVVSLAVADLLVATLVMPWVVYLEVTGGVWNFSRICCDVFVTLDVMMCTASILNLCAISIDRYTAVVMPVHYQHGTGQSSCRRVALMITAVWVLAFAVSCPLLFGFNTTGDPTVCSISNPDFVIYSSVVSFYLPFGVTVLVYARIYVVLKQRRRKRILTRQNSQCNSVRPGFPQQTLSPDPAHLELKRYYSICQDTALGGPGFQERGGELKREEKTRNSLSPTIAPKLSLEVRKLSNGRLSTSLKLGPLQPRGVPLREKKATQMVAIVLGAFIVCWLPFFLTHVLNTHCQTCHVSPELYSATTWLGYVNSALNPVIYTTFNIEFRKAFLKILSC
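Cells expressing the human receptor were seeded at 1500 cells/well, incubated overnight at 37 degrees C in 5% CO2, then exposed to library compounds with dopamine controls for 90 minutes at 37 degrees C before luminescent detection.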
D3 ag: agonists of human D3 dopamine receptor. D3R DiscoveRx beta-arrestin cells, luminescence, 90 min. 410,000 tested, 0.58% active. max activation, %. P35462; in the data active = max activation above about 30%; note: 0% is about no effect
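Agonist-mode cell screen: cells plated at 1500/well and incubated overnight at 37 °C, then exposed to library compounds for 90 min at 37 °C. Detection reagent was added for 30–60 min at room temperature, and luminescence was read.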
* marks the source's active call; other numbers are inactive results; ? = inconclusive; . = no result given; [ ] = dose if it differs, or a comment. Hits are enriched below; roughly 3.1% of the tested compounds scored in any of these assays.

SMILES	uPA generation	RGS4 inh	D3 antag	D3 ag
NC(=O)CSc1nc2scc(-c3ccco3)c2c(=O)n1-c1ccccc1	-1%	?	-7	-1
O=C(CN1CCN(c2ccccc2F)CC1)c1c[nH]c2ccccc12	3%	-7%	?	-3
CC1(C(=O)NS(=O)(=O)c2ccc3c(c2)CCO3)CCN1C(=O)C1(c2ccc(Cl)cc2)CCC1 (configuration not stated)	.	.	11	4
COc1cccc(C2NC(c3cccc(OC)c3O)C(C)C(=O)C2C)c1O (configuration not stated)	.	-6%	13	30*
COc1cc(OC)cc(-n2c(=O)c3ccccc3n(Cc3ccccc3C#N)c2=O)c1	.	24%	.	-10
CCc1ccccc1NC(=O)CSc1ncc2c(n1)-c1ccccc1N(Cc1ccc(C)cc1)S2(=O)=O	.	-20%	.	0
Cc1ccc(C2=NOC(C)(c3sc(-c4ccc(Cl)cc4)nc3C)C2)cc1 (configuration not stated)	2%	-7%	-5	6
O=[N+]([O-])c1cccc(COc2cccc(CN3CCCCC3)c2)c1	-18%	3%	-77*	-62
COc1ccc(NC(=O)CN2CCN(Cc3ccccc3)S2(=O)=O)c(OC)c1	.	-24%	.	2
CC(/C=C1\SC(=S)N(NC(=O)c2ccc(C)cc2)C1=O)=C\c1ccccc1	0%	-8%	-52*	-7
Cc1cccc(N2CCN(C(=O)C3CCCN(S(=O)(=O)c4c(C)noc4C)C3)CC2)c1C (configuration not stated)	0%	-4%	-6	67*
COc1cc(/C=C(\C#N)C(=O)Nc2nnc(C(F)(F)F)s2)ccc1OCc1ccc(C(F)(F)F)cc1C(F)(F)F	.	19µM*	.	.
O=C(CCN1C(=O)/C(=C/c2cccs2)SC1=S)Nc1ccccc1O	6%	-7%	10	-1
COc1ccc([C@H]2CC(=O)C=C(c3cc(C=O)ccc3OC)C2)cc1OC	?	8%	14	-2
COc1cc(OC)c2c(c1C(CCN1CCCC(C)C1)c1ccc(N(C)C)cc1)OC(=O)CC2c1ccc(N(C)C)cc1 (configuration not stated)	.	9%	.	.
COC(=O)CN(n1cnnc1)S(=O)(=O)c1ccc(C)cc1	1%	31%	-54*	0
CC1CC1C(=O)OCC(=O)NC(=O)c1ccc(C(C)(C)C)cc1 (configuration not stated)	-1%	10%	19	39*
N#Cc1ccc(C23CC4(C2)[C@H](CN(CC2CCCCC2)[C@@H]4c2ccccc2)C3c2ccccc2)cc1 (some centres not stated)	17%	-6%	22	5
COc1cc(NC(=O)CCN2CCN(C/C=C/c3ccccc3)CC2)cc(OC)c1	-10%	9%	-59*	3
Cc1ccc(NC(=O)Cn2c(=O)n(CC3CCCO3)c(=O)c3ccccc32)cc1 (configuration not stated)	.	22%	.	0
O=C(NCCc1ccc(O)c(O)c1)C1COc2ccccc2O1 (configuration not stated)	-8%	-6%	13	92*
Cc1cccc(Cn2cnc3c(nnn3Cc3ccccc3F)c2=O)c1	.	-14%	3	56*
CCCN(CCO)Cc1cccc(Cl)c1	.	11%	12	-13
Cc1ccc(OCCn2ccnc2)c(C)c1	16%	-2%	-21	-3
O=C(NC1CCN(Cc2ccccc2)CC1)c1ccccc1OCc1ccccc1	-3%	-19%	-99*	-23
SMILES	uPA generation	RGS4 inh	D3 antag	D3 ag
CCC(CC)C(=O)Nc1nc2c(s1)CC(C)CC2 (configuration not stated)	.	9%	.	-12
COc1ccc2c(c1OC)C(=O)OC2CC(=O)O (configuration not stated)	-1%	13%	-55*	0
COC(=O)C1CCCN1C(=O)C1CCCN1C(=O)CNC(=O)OCc1ccccc1 (configuration not stated)	-6%	-9%	-54*	2
Cc1ccccc1CN1CCN(CC2CC3C=CC2C3)CC1 (configuration not stated)	6%	-7%	-66*	-17
Cc1cccc(C)c1Nc1nnc(SCc2nc3ccccc3c(=O)[nH]2)s1	-6%	15%	0	5
Cc1ccc(C(NC(=O)NCCCN2CCOCC2)=C(Cl)Cl)cc1F	-9%	4%	-75*	0
CNC[C@@H](C)NC[C@@H](Cc1ccccc1)NCCc1ccccc1	-8%	14%	-86*	-3
CCc1c(-c2ccccc2)ncn1Cc1cccc(-c2ccccc2)c1	.	.	10	4
CS(=O)(=O)c1ccc(C(=O)Nc2ccc(N3CCOCC3)cc2)c(Cl)c1	-7%	-4%	-5	-9
CCCCCCCC/C=C\CCCCCCCC(=O)OC[C@@H](O)COP(=O)(O)O	.	120%[56.9 µM]	.	.
O=C(CCN1CCN(c2ccc([N+](=O)[O-])cc2)CC1)c1ccc(Cl)cc1	-4%	-30%	-17	-9
CCOc1ccccc1CN1CCN(Cc2cccc3c2OCO3)CC1CCO (configuration not stated)	3%	13%	-24	-2
CCOC(=O)c1ccc(NC(=O)COc2ccccc2CNCCO)cc1	2%	-7%	5	-16
CCC(=O)N1CCc2cc(S(=O)(=O)NCCN3CCCCC3CC)ccc21 (configuration not stated)	2%	-22%	-59*	-7
CCc1[nH]nc2c1C(c1ccc(Br)s1)C(C#N)=C(N)O2 (configuration not stated)	-13%	?	-56*	-2
Cn1cc(S(=O)(=O)N2CCCCC2)cc1C(=O)Nc1ccc(OC(F)(F)F)cc1	.	-9%	.	-12
C(=C\c1ccccc1)/CN1CCN(C(c2cccc3ccccc23)c2nnnn2-c2ccc3c(c2)OCCO3)CC1 (configuration not stated)	.	.	-73*	-10
CN(CCc1cnn(C)c1)Cc1nc(Cc2ccccc2)no1	1%	14%	4	13
CCn1cc(C(=O)OCC(=O)OC2CC(C)CCC2C(C)C)c(=O)c2ccc(C)nc21 (configuration not stated)	-1%	-4%	-81*	-1
Cc1ccc(C(=O)NC(=S)Nc2ccccc2C(F)(F)F)cc1C	4%	6%	-80*	-1
O=c1[nH]c(CSc2nnc(NCCCN3CCOCC3)s2)nc2cc(Cl)ccc12	1%	-11%	-63*	-2
O=C1CC[C@H](C(=O)N2CCCCC2)N1	.	.	.	-14
O=C(CSc1nc2scc(-c3ccco3)c2c(=O)n1-c1ccccc1)N1CCOCC1	.	-32%	12	31*
CCOc1ccccc1C(=O)NC1CC2CCCC(C1)N2Cc1ccc(C)cc1 (configuration not stated)	3%	-49%	-80*	-12
COc1cccc(CN2CCN(C3CCN(c4ccccc4F)CC3)CC2CCO)c1 (configuration not stated)	-6%	5%	-110*	-33
SMILES	uPA generation	RGS4 inh	D3 antag	D3 ag
CC[C@H]1NC(=O)[C@@H](NC(=O)c2ncccc2O)[C@@H](C)OC(=O)[C@H](c2ccccc2)NC(=O)[C@@H]2CC(=O)CCN2C(=O)[C@H](Cc2ccccc2)N(C)C(=O)[C@@H]2CCCN2C1=O	.	.	.	10
COc1ccccc1NC(=O)NCCN1CCCCC1	29%	15%	-11	-14
Nc1c(C(O)(C(F)(F)F)C(F)(F)F)cc(C(O)(C(F)(F)F)C(F)(F)F)c2ccccc12	13%	12%	-83*	0
N#Cc1cc2c(nc1SCc1ccc(Cl)cc1)CCCC2	7%	-6%	-64*	1
COc1cc(OC)c2ccc(=O)oc2c1C(CCN1CCCC(C)C1)c1ccc(N(C)C)cc1 (configuration not stated)	-12%	2%	-60*	-62
COc1ccc(OCC(O)CN2CCN(c3ccc(OC)cc3)CC2)cc1 (configuration not stated)	1%	3%	?	-18
CC[C@@H](C(=O)[C@@H](C)[C@@H](O)[C@H](C)CCc1ccc(C)c(O)c1C(=O)O)[C@H]1O[C@](CC)([C@H]2CC[C@](O)(CC)[C@H](C)O2)C[C@@H]1C	2%	-21%	275	208*
O=C(NCc1ccccc1)C1=C[C@H](c2csc3ccccc23)C[C@H](OCc2ccc(CO)cc2)O1	?	9%	0	-11
COc1ccc(CCNC(=O)c2c(C)noc2C)cc1	-1%	9%	-100*	0
